Screens as filed in PubChem.
NadD block = blocks S. aureus nicotinate mononucleotide adenylyltransferase; inhibition, % at 20 µM; purified NadD enzyme, colorimetric absorbance read-out; actives 0.78% (n = 360,000); in the data active = inhibition above about 26%
Neddylation inh = cullin neddylation inhibition; P61081+Q13564; AID 651699; inhibition, % at 25 µM; actives 0.58% (n = 360,000); TR-FRET cullin neddylation, biochemical; in the data active = inhibition above about 36%
NPR2 activator = GC-B (human) receptor activation; HEK293-GC-B cells, CNP EC30, cGMP TR-FRET; 0% at EC30 CNP, 100% saturating CNP; activation, % at 10 µM; actives 0.11% (n = 370,000); AID 1920062;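 active = activation at 10 µM reaching about 35% in either raw or pattern-adjusted values, limit read from the data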
Target sequence (P20594 whole entry, looked up): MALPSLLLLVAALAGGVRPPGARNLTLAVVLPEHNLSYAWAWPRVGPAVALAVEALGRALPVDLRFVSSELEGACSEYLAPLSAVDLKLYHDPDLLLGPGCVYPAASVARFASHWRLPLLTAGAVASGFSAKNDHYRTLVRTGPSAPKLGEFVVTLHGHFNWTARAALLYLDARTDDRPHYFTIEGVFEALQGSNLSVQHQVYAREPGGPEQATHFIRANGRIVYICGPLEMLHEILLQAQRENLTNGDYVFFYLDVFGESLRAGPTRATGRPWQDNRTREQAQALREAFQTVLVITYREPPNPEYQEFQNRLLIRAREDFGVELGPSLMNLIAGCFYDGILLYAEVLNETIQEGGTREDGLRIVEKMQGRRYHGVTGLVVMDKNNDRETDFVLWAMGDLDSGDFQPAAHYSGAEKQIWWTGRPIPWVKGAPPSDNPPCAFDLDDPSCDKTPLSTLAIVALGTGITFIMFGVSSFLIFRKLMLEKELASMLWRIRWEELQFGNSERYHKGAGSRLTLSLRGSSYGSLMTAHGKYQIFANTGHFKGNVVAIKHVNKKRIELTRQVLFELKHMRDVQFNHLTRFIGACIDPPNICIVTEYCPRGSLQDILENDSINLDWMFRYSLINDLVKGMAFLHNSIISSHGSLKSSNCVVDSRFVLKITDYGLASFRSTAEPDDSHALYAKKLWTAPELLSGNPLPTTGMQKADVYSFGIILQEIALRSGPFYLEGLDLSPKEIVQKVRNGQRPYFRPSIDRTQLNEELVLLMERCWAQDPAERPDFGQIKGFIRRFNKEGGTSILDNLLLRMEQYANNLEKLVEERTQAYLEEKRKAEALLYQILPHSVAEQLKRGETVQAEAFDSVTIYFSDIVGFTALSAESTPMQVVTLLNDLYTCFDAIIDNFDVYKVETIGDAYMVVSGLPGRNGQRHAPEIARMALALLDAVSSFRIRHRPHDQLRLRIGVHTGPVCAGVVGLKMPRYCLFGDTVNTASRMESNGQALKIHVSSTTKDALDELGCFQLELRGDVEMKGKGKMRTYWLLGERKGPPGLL
GC-A act = GC-A (human) enzyme activation; P16066; HEK293 GC-A cells, cGMP TR-FRET, EC30 ANP; 0% at EC30 ANP, 100% saturating ANP; activation, % at 10 µM; actives 0.14% (n = 370,000); in the data active = activation above about 40%
Of the large screens only hits and unclear results are named; the others gave an inactive call. The list is not random: actives were taken first. Their share in the collection is about 1.5%.

O=C(Nc1ccc2c(c1)nc1n2CCN(C2CCCCC2)C1)c1ccco1	none
Cc1ccccc1CS(=O)(=O)c1ncc(Cl)c(C(=O)Nc2ccc(F)cc2)n1	GC-A act 42
CCCCC(=O)Nc1cc(-c2nc3ncccc3o2)ccc1C	none
COC(=O)C1=C(C)N(Cc2ccccc2C(F)(F)F)C(=NCc2ccccc2)NC1c1ccc(Cl)cc1 (configuration not stated)	none (no result: NadD block, Neddylation inh)
Nc1ccc(C(=O)N/N=C\c2cc(N=Nc3cccc4ccccc34)ccc2O)cc1	NadD block 41
O=C1CCCc2c1cc(-c1ccccc1)n2-c1ccc(O)cc1	GC-A act 75
CCCC1CCC2(CCCN2CCOC(=O)Nc2ccc(OC)cc2)CC1 (configuration not stated)	none (no result: NadD block, Neddylation inh)
CC(C)c1ccc2[nH]c(O)c(N=NC(=O)c3cccc(S(=O)(=O)Nc4ccccc4Cl)c3)c2c1	NadD block 38
Cc1nc2c(C(=O)NCCC(C)C)c[nH]n2c(=O)c1Cc1ccccc1F	NadD block 30
COc1ccc(Cl)cc1C(=O)NCCS(=O)(=O)N1CCN(c2ccccc2F)CC1	none
N=C1/C(=C/c2ccc(-c3cccc(C(=O)O)c3)o2)C(=O)N=C2SC(CC(=O)N3CCOCC3)=NN12	none
Nc1c(S(=O)(=O)c2cccs2)c2nc3ccccc3nc2n1Cc1ccccc1	none (not shown: Neddylation inh)
COC(=O)C[C@H]1CC[C@H]2[C@H](COc3ccc(NS(=O)(=O)c4cccc(F)c4)cc3C(=O)N2C)O1	none (no result: NadD block, Neddylation inh)
CCCCCCC(=O)NC1CCCCN(Cc2ccc(C)cc2)C1=O (configuration not stated)	none (no result: NadD block, Neddylation inh)
COC[C@H]1CCCN1c1cccc2c1S(=O)(=O)N(C1CC1)CC[C@@H](C)O2	none (no result: NadD block, Neddylation inh)
Nc1nc2c(nc(Br)n2[C@@H]2O[C@@H]3COP(=O)(O)O[C@H]3[C@H]2O)c(=O)[nH]1	NPR2 activator 114, GC-A act 116
CCCC1CCC2(CC1)CCC2OC(=O)Nc1ccc2c(c1)OCO2 (configuration not stated)	none (no result: NadD block, Neddylation inh)
COC(=O)c1sc(-c2ccc(C(C)(C)C)cc2)cc1NC(=O)c1ccccc1C(=O)O	Neddylation inh 70
C#CCN1C(=O)[C@]2(NCCc3c2[nH]c2ccc(OC)cc32)c2ccccc21	none (no result: NadD block, Neddylation inh)
CC(C)NC(=S)NNc1ncnc2sc3c(c12)CC(C)(C)OC3	NPR2 activator 38
c1cc2c3c(cccc3c1)NC1(CCCCC1)N2	NadD block 36
Cc1cccc(N=c2oc3cc(O)ccc3cc2C(N)=O)c1	Neddylation inh 62
O=C(CCN1C(=O)/C(=C\c2cccs2)SC1=S)Nc1nccs1	none
Cc1ccc(S(=O)(=O)N2CCC(C(=O)NNC(=O)c3ccccc3O)CC2)cc1C	none
S=C(c1ccc(-c2cccc(Cl)c2)o1)N1CCOCC1	NPR2 activator 35
COC(=O)[C@]12C[C@H](CC(=O)NCc3cccs3)C(=O)N(CCC3=CCCCC3)C1=C[C@H](C(C)C)O[C@@H]2C1CC1	none (no result: NadD block, Neddylation inh)
Cc1nn(-c2ccccc2)c2c1C(c1ccc(Br)s1)C(C#N)=C(N)O2 (configuration not stated)	none (no result: NPR2 activator, GC-A act)
COc1ccccc1NS(=O)(=O)c1cc(NC(C)=O)ccc1N1CCCCC1	none
COc1ccc(NC(=O)NCCCN2CCN(c3ccc(F)cc3)CC2)cc1OC	none (no result: NadD block, Neddylation inh)
C=CCn1c(N)c(C(=O)NCCC2=CCCCC2)sc1=S	NPR2 activator 38
CCN(CCCNc1cc2c(c(N)c1S(=O)(=O)O)C(=O)c1ccccc1C2=O)c1ccccc1	NadD block 52
CN(C)c1ccc(/C=C(\C#N)C(=O)Nc2nc3c(s2)CCN(Cc2ccccc2)C3)cc1	NadD block 33
NC(=O)CC[C@H](NC(=O)[C@H](Cc1ccccc1)n1c(=O)[nH]c2ccccc2c1=O)C(=O)N1CCC[C@H]1C(=O)O	none
O=C(Nc1ccc(F)cc1)c1nc(S(=O)(=O)Cc2ccccc2)ncc1Cl	GC-A act 42
Cc1ccc(OCCOc2ccc(Cl)cc2Cl)c([N+](=O)[O-])n1	GC-A act 48
COc1ccc(C2NC(=S)N(Cc3ccc(Cl)cc3)C(C)=C2C(C)=O)cc1 (configuration not stated)	none (no result: NadD block, Neddylation inh)
CC(C)CNC(=O)OCc1cn(Cc2cc(F)cc(F)c2)nn1	none (no result: NadD block, Neddylation inh)
O=C(N/N=C\c1c(O)ccc2ccccc12)c1ccc(S(=O)(=O)N2CCCCC2)cc1	NadD block 46
COc1ccc(C2C(C#N)=C(C)NC3=C2C(=O)CC(C)(C)C3)cc1 (configuration not stated)	Neddylation inh 42
COC(=O)c1ccc(-c2nc3cc(Cl)c(N)cc3s2)cc1	GC-A act 51 (not shown: Neddylation inh)
Cc1ccccc1NC(=O)[C@H]1CC(=O)O[C@@H]1c1ccccc1	none (no result: NadD block, Neddylation inh)
CC(C)(C)OC(=O)n1cccc1/C=C1\c2ccccc2C(=O)N1c1ccccc1	Neddylation inh 42 (no result: NPR2 activator, GC-A act)
Cc1[nH]n(-c2ccccc2)c(=O)c1/C=N/NC(=O)c1ccc(O)cc1O	Neddylation inh 61 (no result: NPR2 activator, GC-A act)
CC(C)(C)C(=O)OC12CCCN(C1)/C(=C/c1cccc(Cl)c1)C2 (configuration not stated)	none (no result: NadD block, Neddylation inh)
CC(C)C[C@H]1COc2cccc(F)c2S(=O)(=O)N1Cc1cn(CCC2OCCO2)nn1	none (no result: NadD block, Neddylation inh)
COC(=O)c1cc2c(c3c4cc(OC)ccc4n(S(=O)(=O)c4cccc(C)c4)c13)C(=O)N(Cc1ccc(C(F)(F)F)cc1)C2	none (no result: NadD block, Neddylation inh)
Cc1cc(C)cc(OCC(=O)Nc2ccc(N3CCCC3)cc2)c1	NadD block 57 (no result: NPR2 activator, GC-A act)
C=CCN(CC#Cc1ccc(C(F)(F)F)cc1)Cc1ccc(OC)cc1OC	none (no result: NadD block, Neddylation inh)
COc1ccccc1NC(=O)Cn1cnc2sc(C(=O)Nc3cc(OC)c(OC)c(OC)c3)c(C)c2c1=O	none
COc1cccc(C2CC(c3cccs3)=NN2C(=O)CSc2nc3ccccc3s2)c1OC (configuration not stated)	none
CCOC(=O)c1c(NC(=O)C(=O)N/N=C/c2ccc(OCC)cc2)sc2c1CCCCC2	none (not shown: Neddylation inh)
N#Cc1c2c(c(Nc3ccccc3)n3c1nc1ccccc13)CCC2	GC-A act 54 (not shown: Neddylation inh)
c1coc(-c2nc(-c3ccco3)c(-c3ccco3)nc2-c2ccco2)c1	NadD block 46
Brc1ccc(N2O[C@H]3C=C[C@@H]2C3)nc1	none (no result: NadD block, Neddylation inh)
CCCC[C@@H]1Cc2[nH][nH]c(=O)c2[C@@H](c2ccc(Cl)cc2)O1	none
COc1ccc(NC(=O)c2cc(-c3cc(Cl)ccc3OC)n[nH]2)c(C)c1	NPR2 activator 88, GC-A act 75
Cc1cccc(NC(=O)CN2C(=O)N/C(=C/c3cc(C)n(C)c3C)C2=O)c1	NadD block 30
CSCC[C@H](NC(=O)[C@H](Cc1ccccc1)n1c(=O)[nH]c2ccccc2c1=O)C(=O)N1CCC[C@H]1C(=O)O	NPR2 activator 83
N#Cc1nc(NCC(F)F)nc(Nc2cc(F)cc(F)c2)n1	NPR2 activator 39, GC-A act 44
COC(=O)C1CN(Cc2cn(Cc3ccc(F)cc3)nn2)CCS(=O)(=O)N1Cc1ccccc1 (configuration not stated)	none (no result: NadD block, Neddylation inh)
C#CCN(C[C@H]1[C@H](OC(=O)NCc2ccc(OC)c(OC)c2)[C@H](OC(=O)NCc2ccc(OC)c(OC)c2)C[C@H]2C(=O)N(c3ccccc3)C(=O)[C@@H]12)S(=O)(=O)c1ccc(C)cc1	none
Cc1ccc(-c2cc(C(=O)NCCCn3ccnc3)c3cc(Br)ccc3n2)o1	NadD block 49 (no result: NPR2 activator, GC-A act)
